Screening data as filed in PubChem.
Shown are actives, neighbours in structure and some others; about 19% of the full set was active somewhere.
ELG1 repair inh: inhibitors of ELG1-dependent DNA repair in HEK293T cells; HEK293T ELG1-luciferase reporter, luminescence, 16 h; DNA damage induced by 5-fluorouridine; Potency, µM (doses to about 46.1 µM), for the others: top-dose activity change, negative = inhibition, most hits filed as inhibitors; 330,000 compounds, 2.3% hits; also: potency is read from the fitted curve at half-maximal effect; nearly all actives have a fitted effect of over 55% in size
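Cells (2,000 per well) received 5-fluorouridine plus test compound or DMSO and were incubated 16 hr at 37 °C, 5% CO2. Luciferase activity was read by luminescence 30 min after ONE-Glo addition; signal suppression marked inhibition of damage-induced ELG1 function.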
DT40 TDP1 no CPT: qHTS for Inhibitors of human tyrosyl-DNA phosphodiesterase 1 (TDP1): qHTS in cells in absence of CPT | DT40 Tdp1-/- hTDP1 cells, no CPT, ATP luminescence, 48 h | Potency, µM (titrated, usually from 46.2 µM), without a hit: at the top dose activity change, negative = growth inhibition, actives largely listed as inhibitors | 420,000 compounds, 15% hits; also: potency is read from the fitted curve at half-maximal effect; nearly all actives have a fitted effect of over 55% in size
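Growth of hTDP1-complemented DT40 Tdp1-knockout cells is measured by ATP luminescence after at least 48 hr compound exposure at 37 °C, with DMSO substituting for the 20 nM CPT used in the parallel screen.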
IL1B secr inh: blocks inflammasome-driven IL-1 beta release | THP-1 LPS/ATP IL-1B secretion, AlphaLISA, 16 h; stronger effect = lower value | activity change, % at 57.5 µM | 360,000 compounds, 4.7% hits | AID 743279; in the data active = activity change below about -50%; inconclusive = mostly about -30% to -49%
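THP-1 cells pretreated 1 hr with compounds (up to 57.5 uM final), then stimulated with LPS (250 ng/mL final) plus ATP (1.25 mM final); secreted IL-1B measured by AlphaLISA after 16 hr, decreased signal indicating inhibition.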
HT1080NT lethal: kills 2HG-producing HT-1080-NT fibrosarcoma cells | HT-1080-NT fibrosarcoma viability, CellTiter-Glo ATP luminescence, 48 h | Potency, µM (top dose mostly 46.1 µM), inactives show at the top dose activity, negative = less viability, hits mostly cytotoxic | 360,000 compounds, 1.6% hits | AID 686970;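 also: NT is the 2HG producing partner of a matched IDH1 knockdown line; potency is read from the fitted curve at half-maximal effect; 0% = DMSO-treated cells and -100% = media-only wells without cells; nearly all actives have a fitted effect of over 55% in size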
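Read-out is CellTiter-Glo luminescence after 10 minutes at room temperature, following 48 hours' compound treatment of HT-1080-NT cells (750 cells/well, RPMI, 5% FBS, 37 degrees C).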
DT40 TDP1 CPT: DT40-hTDP1 cell growth loss with CPT; chicken DT40 Tdp1-/-;hTDP1 cells + 20 nM CPT, ATP luminescence, 48 h; Potency, µM (doses to about 46.2 µM), without a hit: at the top dose activity change, negative = growth inhibition, most hits filed as inhibitors; 420,000 compounds, 12% hits; also: potency is read from the fitted curve at half-maximal effect; nearly all actives have a fitted effect of over 55% in size
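Cell growth measured by CellTiter-Glo luminescence after a minimum 48 h, 37 C compound exposure with 20 nM CPT in Tdp1-knockout DT40 cells stably expressing hTDP1, seeded 400/well; qHTS titration format.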
HT1080 IDH1KD tx: toxicity to HT-1080 IDH1 knockdown cells (counter line); HT-1080 IDH1 knockdown viability, ATP luminescence, 48 h; 360,000 compounds, 2% hits; Potency, µM (titrated, usually from 46.1 µM), without a hit: at the highest dose activity, negative = toxicity, actives largely listed as cytotoxic;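 also: potency is read from the fitted curve at half-maximal effect; 0% = DMSO wells and -100% = cell-free medium wells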
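Knockdown cells (IDH1KD HT-1080) received compounds 2 h after plating at 750 cells/well and were kept 48 h at 37 °C in 5% FBS RPMI. A CellTiter-Glo luminescence read gave % activity for curve fitting.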
The depositor's hits bear a star; ? = inconclusive; · = no result given; [ ] = remark or other dose. Unless noted, calls follow the shape of the dose curve; as a rule, active = well fitted curve in the direction sought with a large enough effect; inconclusive = small, poorly fitted or top-dose-only effect, or another doubt; inactive = no such curve, though single readings can be large; an effect the other way counts as inactive or inconclusive. Unless noted, % is scaled to controls: 0 for no effect and ±100 for the full control effect.

SMILES | ELG1 repair inh | DT40 TDP1 no CPT | IL1B secr inh | HT1080NT lethal | DT40 TDP1 CPT | HT1080 IDH1KD tx
Cc1ccc(NC(=S)/C(C#N)=C2/Nc3ccccc3S2)cc1 | · | 23.1µM* | 32.0 | ? | 29.1µM* | -18.6%
COc1ccccc1OCCNc1nc2c(c(=O)n(C)c(=O)n2C)n1C | ? | 18.4µM* | 27.9 | 7.7% | 29.1µM* | 8.6%
Cc1cc(C)cc(-n2ccn3c(CC(C)(C)CC(=O)O)nnc3c2=O)c1 | · | -0.9% | · | · | -1.1% | ·
COc1cc2c(c(O)c1OC)-c1c(cc(OC)c(OC)c1OC)C[C@@H](C)[C@@H](C)C2 | 6.5% | ? | -10.6 | 7.6% | ? | 11.3%
CC1C(=O)N(Cc2cn(CC3CCCCC3)nn2)CCS(=O)(=O)N1Cc1ccc(-c2ccc(Cl)cc2)cc1 (centres undefined) | · | 8.2µM* | -6.3 | ? | 16.4µM* | 16.4µM*
C[C@H](O)[C@@H]1C(=O)N2CCc3ccc(N4CCN(C)CC4)cc3[C@@H]2C[C@@H]1N(C)C(=O)c1ccc(C#N)cc1 | · | -15.1% | 0.0 | 11.7% | -3.5% | 16.0%
Cc1cccc(OCCCC(=O)Nc2ccc(Cl)c(S(=O)(=O)N3CCOCC3)c2)c1 | ? | 11.6µM* | -20.4 | -7.3% | 23.1µM* | -9.5%
O=C(O)CCCc1ccc2ccc3cccc4ccc1c2c34 | 0.0% | 6.4% | 9.6 | -7.7% | 2.0% | -25.2%
COc1ccc(NC(=O)C2(C)CCN2Cc2cccc(OC)c2F)cc1OC (centres undefined) | · | 13µM* | ? | 11.9% | 23.1µM* | 4.4%
OCCn1nc(-c2ccccc2)cc1-c1ccccc1 | 2.1% | -29.2% | -11.3 | -13.8% | -24.4% | -1.0%
CC[C@]12c3[nH]c4cc(-c5ccco5)ccc4c3CCN1C(=O)[C@@H](CC(=O)NCc1cccc(C(F)(F)F)c1)C[C@@H]2C(=O)N1CCN(C(=O)c2ccco2)CC1 | ? | 8.2µM* | -51.4* | -11.1% | 8.2µM* | -20.7%
COC(=O)/C(C#N)=C1/SC=C(C)N1c1ccccc1 | 9.7% | -11.6% | 25.9 | 5.6% | -7.0% | 13.0%
O=C(OC1C2C=CC1C1C(=O)NC21)c1ccccc1 (centres undefined) | · | -22.8% | -10.2 | 0.7% | 2.2% | 4.4%
O=C(Nc1ccccc1)C(c1ccccc1)C1CCCC1 (centres undefined) | -10.6% | -22.3% | -91.4* | -7.1% | -5.9% | -2.9%
COC(=O)[C@@]12C[C@@H](CC(=O)NCc3cccs3)C(=O)N(Cc3ccccc3)C1=CCC(C)(C)C2 | · | ? | 0.0 | -24.6% | ? | -1.9%
CCOc1ccc(CC(=O)Nc2nnc3n2CCS3)cc1 | · | -24.8% | · | · | -2.5% | ·
NS(=O)(=O)c1cccc(NC(=O)c2ccno2)c1 | 12.0% | 23.7% | 12.4 | 5.8% | 1.4% | 4.0%
O=C(Cc1csc(NC(=O)c2ccccc2)n1)NO | -8.2% | -12.5% | -57.6* | ? | ? | ?
CCn1cc(C(=O)NCCc2ccc(C)cc2)c(=O)c2cc(S(=O)(=O)N3CCCCC3)ccc21 | · | -9.5% | · | · | -10.2% | ·
Cc1ccc(-c2nc3ccccc3n3c(C)nnc23)cc1 | 4.0% | · | · | · | · | ·
CC1CCN(Cc2c(C(=O)N3CCc4ccccc4C3)nc3ccc(Cl)cn23)CC1 | 5.8% | ? | 25.7 | -8.4% | 20.6µM* | -7.5%
CCNC(=O)C1CCCN(C(=O)c2ccc(C#N)cc2)CC1 (centres undefined) | · | -1.0% | 23.3 | 29.0% | -19.0% | 8.5%
O=c1cc(-c2ccsc2)oc2cc(-c3ccc4c(c3)OCO4)ccc12 | ? | ? | 0.7 | 9.0% | 18.4µM* | 14.3%
C[C@@]12C(=O)N(CC3CCCO3)CC(=O)N1[C@H]1c3cc(Cl)ccc3OC[C@@H]1[C@@H]2c1ccccc1 (some centres undefined) | ? | 14.6µM* | -16.3 | -3.0% | 23.1µM* | 2.0%
COc1ccc([C@H]2CC(=O)C=C(c3cccc(NC(C)=O)c3)C2)cc1 | -17.5% | -15.3% | 25.8 | -0.5% | -21.0% | -5.6%
SMILES | ELG1 repair inh | DT40 TDP1 no CPT | IL1B secr inh | HT1080NT lethal | DT40 TDP1 CPT | HT1080 IDH1KD tx
O=C(COc1ccc(Cl)cc1)NCCc1csc(-c2ccc(F)cc2)n1 | · | 14.6µM* | · | · | 16.4µM* | ·
N#Cc1cc2c(=O)n3ccccc3nc2n(-c2ccccc2Cl)c1=O | ? | ? | -3.3 | ? | 7.31µM* | ?
C[C@H](CO)N1C[C@H](C)[C@@H](CN(C)S(=O)(=O)c2cn(C)cn2)Oc2ccc(NC(=O)C3CCCCC3)cc2C1=O | 15.2% | -7.0% | 11.2 | 5.0% | 2.6% | 4.7%
Cc1ccc2c(c1)N(CC(=O)N1CCCCC1)C(=O)C(C)O2 (centres undefined) | -5.4% | -5.2% | -5.8 | 6.1% | -5.1% | -1.8%
CCN(c1ccccc1)S(=O)(=O)c1ccc(Cl)c(NC(=O)Nc2ccc(Cl)cc2C#N)c1 | -24.9% | 16.4µM* | -53.3* | -26.6% | 16.4µM* | -34.3%
O=C(CSc1nnc2scc(-c3ccccc3)n12)Nc1ccc(Cl)cc1 | · | ? | · | · | -26.2% | ·
CC(C)=NNc1nc(-c2ccc([N+](=O)[O-])cc2)cs1 | 17.4% | 20.6µM* | ? | -4.5% | ? | ?
NC(=O)c1nsc(C(=O)N(c2cccc(F)c2)C(C(=O)NC2CCCC2)c2ccc(O)cc2)c1N (centres undefined) | 10.7% | -18.8% | 5.8 | -23.0% | -26.8% | -7.3%
Cc1ccc(C(=O)N[C@@H](C)CN2C3=NC[C@H](C(C)C)N3C[C@H]2Cc2ccc(O)cc2)cc1Br | -0.4% | 5.8µM* | ? | -26.3% | 4.61µM* | -29.7%
Cc1cccc(N2CCN(C(=O)C3CCN(c4ncnc5c4nc4n5CCCCC4)CC3)CC2)c1C | ? | 18.4µM* | -15.4 | -2.1% | 18.4µM* | 0.0%
CC(=O)c1ccc(NC(=O)N2CCN(c3cccc(Cl)c3)CC2)cc1 | ? | 11.6µM* | -15.1 | 10.6% | 11.6µM* | 6.9%
CCOc1cc(C2CC(=O)Nc3c2c(=O)nc(SCc2cccc(Cl)c2)n3C)ccc1O (centres undefined) | · | 8.2µM* | · | · | ? | ·
O=S(=O)(CCN1C=CC(C(F)(F)F)=NCC1)c1ccc(Cl)cc1Cl | 8.6% | -22.5% | -67.6* | -2.4% | -6.4% | 1.4%
Cn1c2c(c(=O)c3ccccc31)C[C@@H](O)C(C)(C)O2 | · | -10.1%[9.04 µM] | · | · | -14.6%[9.04 µM] | ·
CCCCc1ccc(S(=O)(=O)NC(=O)C2(C)CCN2C(=O)CCc2cccs2)cc1 (centres undefined) | · | -14.0% | 40.0 | 22.7% | -22.7% | 25.7%
CCOC(=O)C1=C(CC)Nc2ccccc2N=C1NC(=O)c1ccc(OC)c(S(=O)(=O)N2CCOCC2)c1 | · | ? | -13.9 | 1.3% | ? | 8.6%
